# A selection follows.
# CYP2C9 inh = blocks human cytochrome P450 2C9; CYP2C9 Supersomes, luciferin-H conversion, luminescence; inhibition, % at 5 µM; 96,000 compounds, 20% hits;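 active means blocking of liver enzyme CYP2C9 beyond about 50% at 5 µM, limit read from the data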
# CYP2C19 act = cytochrome P450 2C19 (human) activation | AID 1025 | 96,000 tested, under 10 active | activation factor at 5 µM | recombinant CYP2C19, luciferin-H EGE luminescence; stronger effect = higher value; 0 = fully inhibited enzyme, 1 = untreated enzyme | P33261;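 active means activation factor of at least 2 at 5 µM in the primary screen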;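 further: 0 = wells with 2.5 mM tranylcypromine and 1 = vehicle-only wells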
# Target sequence (P33261 whole entry, looked up): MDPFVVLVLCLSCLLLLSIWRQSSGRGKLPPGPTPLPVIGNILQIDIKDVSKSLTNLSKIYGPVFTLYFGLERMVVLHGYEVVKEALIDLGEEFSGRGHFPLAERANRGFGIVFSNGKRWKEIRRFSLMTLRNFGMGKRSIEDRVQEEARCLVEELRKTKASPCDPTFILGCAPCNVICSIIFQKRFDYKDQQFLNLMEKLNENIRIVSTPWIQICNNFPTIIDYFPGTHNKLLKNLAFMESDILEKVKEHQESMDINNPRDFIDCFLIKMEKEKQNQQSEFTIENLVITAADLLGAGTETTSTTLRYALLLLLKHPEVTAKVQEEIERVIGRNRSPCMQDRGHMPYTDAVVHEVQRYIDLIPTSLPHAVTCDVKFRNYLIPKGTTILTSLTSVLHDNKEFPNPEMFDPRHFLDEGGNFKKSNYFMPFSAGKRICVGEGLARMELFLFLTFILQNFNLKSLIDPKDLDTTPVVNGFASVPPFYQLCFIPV
# CYP2C9 act = CYP2C9 (human) activation; P11712; recombinant CYP2C9, luciferin-H conversion, luminescence; stronger effect = higher value; factor 1 = untreated enzyme, 0 = blocked; activation factor at 5 µM; 96,000 compounds, 1.4% hits;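 active means activation factor of 2 or more for CYP2C9 at a 5 µM dose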;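 further: 0 = sulfaphenazole-blocked wells and 1 = vehicle-only wells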
# PostGolgi ctrl = growth of the yeast control strain, post-Golgi counter-screen. 98,000 compounds, 5% hits. inhibition, % at 10 µM. efflux-deficient yeast background strain, growth absorbance A615, 16 h
# CYP2C19 inh = human CYP2C19 inhibition. 96,000 compounds, 21% hits. inhibition, % at 5 µM. CYP2C19 Supersomes, luciferin-H EGE luminescence, 30 min. AID 778;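 active means CYP2C19 inhibition above a set limit at 5 µM in the primary screen, cut at about 50% in these data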;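 further: plate controls were negative control wells for no effect and 2.5 mM tranylcypromine positive control for full effect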
# PostGolgi yeast = growth inhibition of a yeast mutant, post-Golgi transport screen. post-Golgi transport phenotypic cell assay. inhibition, % at 10 µM. 98,000 compounds, 0.9% hits. AID 739;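 further: yeast cells grown in 1536-well plates; yeast grown about 18 h at 30C before absorbance read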
# An asterisk follows results filed as active; x = no result shown. Unless noted, no stated cut-off is given here; in the data, active means inhibition above about 30%; inactive means the rest.
SMILES,CYP2C9 inh,CYP2C19 act,CYP2C9 act,PostGolgi ctrl,CYP2C19 inh,PostGolgi yeast
O=C(CN1CCN(C(=O)c2cccc(F)c2)CC1)NC1CCCCC1,-12,1,1.1,4,1,-12
CCOC(=O)CCC(NC(=O)c1ccc(NCN2C(=O)CCC2=O)cc1)C(=O)OCC (stereo not drawn),-2,1,1,-7,5,12
COc1ccccc1N(CC(=O)Nc1cccnc1)S(=O)(=O)c1ccccc1,100*,0.1,0,3,90*,-9
CCOc1cc(NS(=O)(=O)c2ccccc2)c(OCC)cc1NC(=O)c1ccco1,25,1,0.7,18,3,-2
O=C(CCCn1c(=O)c2sccc2n(CC(=O)NCc2ccco2)c1=O)NCc1ccco1,20,0.9,0.8,16,8,0
CCOc1ccc(C(C)=O)cc1N1C(=O)C2C3C=CC(C3)C2C1=O (stereo not drawn),-5,1,1,-3,1,-1
CCN1CCc2c(C#N)c(N3CCOCC3)nc(NCCO)c2C1,2,1,1,13,-3,-6
CCCCCCC(=O)Nc1nc(C)c(-c2csc(Nc3ccc(Cl)cc3)n2)s1,27,0.9,0.7,7,12,9
O=C(NC1CCCc2ccccc21)C1CCN(S(=O)(=O)c2cccc3nonc23)CC1 (stereo not drawn),-55,0.9,1.6,4,7,23
O=C(Cc1nc(-c2ccc(Br)s2)cs1)NCCN1CCOCC1,34,0.2,0.7,-7,77*,-5
O=C(NC1CCC(NC(=O)C2CCCO2)CC1)C1CCCO1 (stereo not drawn),-9,1.1,1.1,6,-10,-1
Cc1ccc(S(=O)(=O)/N=C(\CN2CCCCC2)N2CCOCC2)cc1,53*,0.4,0.5,5,64*,9
Nc1cc(-c2ccc(Br)cc2)nn1S(=O)(=O)c1ccccc1,35,0.9,0.7,4,8,-2
CCOC(=O)N1CCN(C(=O)c2ccc3c(c2)N(CC)CCS3)CC1,78*,1,0.2,3,4,1
NS(=O)(=O)c1ccc(CCNC(=O)CCCC2=NS(=O)(=O)c3ccccc3N2)cc1,14,1,0.9,11,3,-1
N#Cc1ccc(Sc2nc3ccccc3[nH]2)cc1C#N,31,0.2,0.7,4,76*,-11
COc1cc(OC)cc(-c2nnc(SCc3c(F)cccc3Cl)o2)c1,63*,0.5,0.4,10,47,1
C=C(C)COc1ccc(-c2nc(N)ncc2Oc2ccccc2OC)c(O)c1,30,0.8,0.7,20,24,-4
CCOC(=O)c1c(NC(=O)COC)sc2c1CCCC2,58*,0.8,0.4,19,16,-8
COc1ccccc1CNc1ccc(C(=O)O)cc1,-6,1,1.1,0,-4,-4
CC12CCC(c3c(C(=O)Nc4nccs4)nn(-c4ccccc4)c31)C2(C)C (stereo not drawn),74*,0.5,0.3,1,50,39*
COc1ccc(CCNc2c(N)n(Cc3ccccc3)c(=O)[nH]c2=O)cc1OC,43,0.8,0.6,3,22,4
COc1ccc(-c2csc(-n3ncc(-c4cccs4)c3N)n2)cc1,5,0.9,0.9,1,6,-7
O=C(CSc1nc2c([nH]c3ccccc32)c(=O)n1-c1ccc(F)cc1)NCc1ccco1,15,1,0.9,-9,3,5
Cc1sc(NC(=O)c2ccco2)c(CN2CCC(C)CC2)c1C,27,0.6,0.7,1,36,0
SMILES,CYP2C9 inh,CYP2C19 act,CYP2C9 act,PostGolgi ctrl,CYP2C19 inh,PostGolgi yeast
O=C1CCC([N+](=O)[O-])C(c2ccc(Cl)cc2)N1 (stereo not drawn),-6,1,1.1,-5,-5,-4
O=c1ccc(Cc2ccccn2)n[nH]1,-12,1.2,1.1,-1,-18,10
O=C(Nc1ccc2c(c1)OCCO2)c1ccc(Br)o1,11,0.7,0.9,4,33,-6
Cc1ccnc(NC(=O)Nc2ccc(F)cc2)c1,27,0.8,0.7,5,18,-6
CCn1c(SCC(=O)NCC(=O)Nc2ccc(F)cc2)nnc1-c1ccncc1,35,1,0.7,35*,3,-2
CCc1cc2cccc(C)c2nc1SCC(=O)c1ccc(NC(C)=O)cc1,80*,1,0.2,17,3,-2
C=CCNC(=O)CC(=O)N/N=C/c1ccc(C(=O)OC)cc1,-5,1,1.1,-11,-4,-13
C#CC1(O)CC(C)N(C)C(C)C1 (stereo not drawn),-5,1.1,1,-6,-7,4
Cc1ccccc1OCCSc1nnc(-c2ccncc2)n1C,86*,0,0.1,3,97*,0
O=C(NC(=S)NCCN1CCOCC1)c1ccccc1Cl,-8,0.5,1.1,27,54*,2
CCCCn1c(=N)n(CC(O)COc2cccc(C)c2)c2ccccc21 (stereo not drawn),1,0.8,1,19,20,0
C=CCn1c(SCc2c(C)noc2C)nnc1C1COc2ccccc2O1 (stereo not drawn),61*,0.7,0.4,19,33,-1
CCOC(=O)c1ccc(NS(=O)(=O)c2ccc3c(c2)oc(=O)n3C)cc1,x,x,x,16,x,-2
Cn1cnc(S(=O)(=O)NCc2cccs2)c1,x,x,x,17,x,5
CC(C)c1nc(N2CCN(C(=O)c3ccccc3)CC2)c(C#N)c2c1COC(C)(C)C2,81*,0.3,0.2,18,72*,20
N#Cc1c(N2CCCCC2)nc(N)c2c(N)nc3c(c12)CC(c1ccccc1)O3 (stereo not drawn),64*,0.8,0.4,53*,25,0
COc1ccc(NC(=O)CSc2nc3ccccc3c(=O)n2-c2ccc3c(c2)OCO3)c(OC)c1,12,0.9,0.9,21,7,-3
COC(=O)c1cc(COc2ccc3c4c(c(=O)oc3c2)CCC4)c(C)o1,9,0.6,0.9,30,38,-11
Cc1ccc2nc(-c3cccc(NC(=O)c4ccc5c(c4)OCCO5)c3)oc2c1,87*,0.4,0.1,3,64*,-8
COc1cccc(C(=O)N/N=C2\SCC(=O)N2Cc2ccc3c(c2)OCO3)c1,88*,0.7,0.1,8,34,-25
CCOC(=O)CN(C(=O)CSc1nnc2c(n1)[nH]c1ccc(F)cc12)c1ccccc1,75*,0,0.3,8,100*,3
COc1ccc(C(=O)c2c[nH]c(C(=O)NCc3cccs3)c2)cc1,10,1,0.9,0,2,-11
CC(C(=O)NCCCN1CCOCC1)n1cccc1C(=O)c1ccccc1 (stereo not drawn),x,x,x,7,x,5
O=[n+]1c2c(n([O-])c3cc(F)c(F)cc31)CCCC2,-16,1.2,1.2,-5,-22,9
Cc1ccc(C)c(Cn2c(C(C)O)nc3ccccc32)c1 (stereo not drawn),1,0.7,1,12,32,4

# Screens deposited in PubChem BioAssay by several laboratories.
